The values that follow come from ChEMBL document CHEMBL3988442, “University of Dundee, Small-Polar-MMV Screening Library” (2021).

For this test, the target named is T1, Aspartate--tRNA(Asp/Asn) ligase (Mycobacterium tuberculosis (strain ATCC 25618 / H37Rv)) (UniProt P9WFW3).
T1 sequence (whole entry): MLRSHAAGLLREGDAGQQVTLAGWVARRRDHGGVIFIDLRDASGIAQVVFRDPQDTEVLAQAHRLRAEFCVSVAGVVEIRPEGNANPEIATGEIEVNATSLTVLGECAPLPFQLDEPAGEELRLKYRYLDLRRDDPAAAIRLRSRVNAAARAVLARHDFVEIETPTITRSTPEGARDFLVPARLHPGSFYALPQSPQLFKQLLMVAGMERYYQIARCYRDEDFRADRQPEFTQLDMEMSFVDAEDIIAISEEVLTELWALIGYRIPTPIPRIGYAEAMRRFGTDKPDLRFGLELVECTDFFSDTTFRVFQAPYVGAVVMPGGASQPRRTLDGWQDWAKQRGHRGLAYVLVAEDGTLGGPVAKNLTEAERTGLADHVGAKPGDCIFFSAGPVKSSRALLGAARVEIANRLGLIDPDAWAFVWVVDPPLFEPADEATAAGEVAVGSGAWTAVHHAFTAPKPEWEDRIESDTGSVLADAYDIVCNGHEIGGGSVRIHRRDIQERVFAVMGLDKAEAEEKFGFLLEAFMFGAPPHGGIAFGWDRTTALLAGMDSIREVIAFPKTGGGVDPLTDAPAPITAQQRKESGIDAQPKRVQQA
Put plainly: Assay for Asp RNA synthetase-1 from Mycobacterium tuberculosis. Conditions: 30 µM. It is filed as functional. On the set-up: scale not given: in the data most compounds retested in dose-response had high values.
For `O=C(C1CCS(=O)(=O)C1)N1CCN(c2cnccn2)CC1` (stereo not given), the Percent Effect stood at 0.204%.

In the case of `CN(C)C(=O)CN1C[C@@H]2CC[C@H](C1)N(Cc1cccc(Cl)c1Cl)C2`, the Percent Effect came out at 0.661%. `C[C@H]1C[C@@H]2CCN(C(=O)c3ccncn3)C[C@H]2O1`: the Percent Effect amounted to 4.15%.

For `Cc1cccc(NC2CCN(C(=O)Nc3cc(F)cc(F)c3)CC2)n1`, the Percent Effect was -4.31%.

`COc1cccc(CNC(=O)CN2CCCCC2Cn2cccn2)c1` (stereo not given): the Percent Effect came out at 0.922%. As to `Cc1ccc(CNC(=O)NCCCn2nc3ccccn3c2=O)s1`, the Percent Effect amounted to 7.2%. `c1cnn(CC2CCCN2c2ncnc3sccc23)c1` (stereo not given): the Percent Effect was 5.36%. Turning to `Cc1cc(CN(C)C(=O)c2cc3c([nH]c2=O)CCCC3=O)no1`, the Percent Effect was 2.54%.

Turning to `Cc1nc(C)n(CC2CCCCN2Cc2nnc(C3CC3)o2)n1` (stereo not given), the Percent Effect was determined as 1.18%.

For `CCn1cc(CN2CCCN(C(=O)CCCn3cncn3)CC2)cn1`, the Percent Effect was -4.34%. Take `CN1CCN(Cc2cn3c(n2)CN(Cc2cccnc2)CC3)CC1`: the Percent Effect was 1.94%. Regarding `Cc1scc(C(=O)N2CCC3(CC(=O)NC3=O)C2)c1-c1ccccc1` (stereo not given), the Percent Effect was found to be 0.19%. `N#Cc1ccccc1N1CCCN(C(=O)CCn2cccn2)CC1`: the Percent Effect was -10.7%. Turning to `COCCN1C[C@@H]2CCCO[C@@H]2[C@H](N(C)Cc2ccco2)C1`, the Percent Effect was 0.0735%. For `CCCn1[nH]cc/c1=N\C(=O)CN1CCCC1c1c(C)nn(C)c1C` (stereo not given), the Percent Effect was -0.979%. Under `Cc1ccc(SCC2CNc3nc4ccccc4c(=O)n32)c(C)c1` (stereo not given) stands 0.0228%; under `CC(C)(C)c1ncc(C(=O)NCCS(N)(=O)=O)s1`, -1.74%. For the molecule `CC(NC(=O)c1ccc2c(c1)OCC(=O)N2)c1ccccc1F` (stereo not given), the Percent Effect is 7.05%. In the case of `COc1ccc(NC(=O)N2CCCC2c2ccco2)cc1OC` (stereo not given), the Percent Effect came to 1.24%. Regarding `Cc1[nH]c(=O)c(C#N)cc1C(=O)N1C[C@@H](CN2CCCC2)C[C@H](CO)C1`, the Percent Effect was -2.04%.

Regarding `CC(Cn1cccn1)NC(=O)N(C)Cc1ccc(Cl)s1` (stereo not given), the Percent Effect was -7.31%. Turning to `COc1cccc(CCNS(=O)(=O)c2ccc(NC(C)=O)cc2)c1`, the Percent Effect is -1.32%. Take `COc1ccc(-c2cc(C3CCCCCN3S(=O)(=O)N(C)C)on2)cc1` (stereo not given): the Percent Effect was -5.4%. Under `CS(=O)(=O)Cc1cccc(C(=O)NCC2Cc3ccccc3O2)c1` (stereo not given) stands 8.39%. `Cc1ccc(CC(=O)N2CCCC(c3cc(C)[nH]n3)C2)cn1` (stereo not given): the Percent Effect is -0.962%.

For `COCc1nc2cc(NCc3ccncc3)ccc2o1`, the Percent Effect is 57.1%. `CCOCCCNC(=O)c1cn(CC)nc1C`: the Percent Effect is -4.5%. Turning to `CC(C)CC(=O)N1CCN(C(=O)N(C)C)CC2(CC(=O)N(C)C2)C1` (stereo not given), the Percent Effect was 1.73%. On to `CCCN(C)C(=O)c1ccc2c(c1)[nH]c(=O)n2CCOCC`, for which the Percent Effect was -2.29%. Under `CC1CN(CC2CCCCC2)CCN1c1ccc2nncn2n1` (stereo not given) stands -1.32%. `CCCC(=O)Nc1sc(C(=O)OCC)c(C)c1C#N`: the Percent Effect is -1.82%.

In the case of `Cc1cnc(CN(C)C2CCN(CCc3ccccn3)CC2)cn1`, the Percent Effect is 4.34%. Turning to `CCc1ccsc1C(=O)N1CCN(C(=O)CC(F)(F)F)CC1`, the Percent Effect was -0.116%. As to `Cc1cnc2n(c1=O)C(CC(=O)NCc1cc(-c3cccs3)on1)CS2` (stereo not given), the Percent Effect came out at 1.62%. Under `CC(=O)N1CCN(C(=O)NCc2csc(Br)c2)CC1` stands 0.204%. `Cc1nc(C2CCCN2CCCNS(C)(=O)=O)no1` (stereo not given): the Percent Effect is -0.167%. Consider `COc1ccc(C(=O)Nc2cnn(CC(=O)NC3CCCC3)c2)c(O)c1`, for which the Percent Effect amounted to 1.25%.

In the case of `CN(C)C(=O)N1CCN(C(=O)CCc2ccccc2)[C@H]2CS(=O)(=O)C[C@H]21`, the Percent Effect turned out to be 3.33%. Turning to `Cc1nnc2n1CCN(C(=O)c1cc(Cl)c(Cl)n1C)C2`, the Percent Effect is -1.68%. On to `COc1ccc(OC)c(C2CCN(Cc3nc(C)n4ccccc34)C2)c1` (stereo not given), for which the Percent Effect was -1.14%.
